Laboratory results published in PubChem BioAssay.
Results filed as inconclusive are left out. The source made the active and inactive calls. Rule as the data show it, unless noted: active = response above about 15%; inactive = the rest.

Tests used:
[1] = rapamycin-like changes in RPL19A-GFP expression – cell-based, S. cerevisiae, multiplex flow cytometry, primary screen (AID 1862; in the data active = percent of DMSO control GFP below about 86%;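 also: lower values mimic rapamycin by blocking the RPL19A rise seen in DMSO cells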); conditions: S. cerevisiae RPL19A-GFP strain, flow cytometry fluorescence, 3 h; at 10 µM; stronger effect = lower value
[2] = TOR pathway GLN3 branch reporter MEP2-GFP changes – S. cerevisiae, multiplex flow cytometry, primary screen (AID 1867;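 active = GFP response, as percent of the DMSO control, above the screen-wide mean plus 3 SD, about 139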;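 also: median GFP channel fluorescence of barcode-gated MEP2-GFP cells measured by flow cytometry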); conditions: S. cerevisiae MEP2-GFP strain, 3 h, at 10 µM, stronger effect = higher value, 100% means same as DMSO wells
[3] = TOR pathway RTG branch CIT2 reporter changes – S. cerevisiae, GFP fusion, multiplex flow cytometry, primary screen (AID 1870;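 active = percent response above a set limit, the screen-wide mean plus 3 SD, cut at about 130% in these data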;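 also: barcoded CIT2-GFP strain pooled with four other GFP strains with rapamycin as positive control; median GFP fluorescence per well over plate mean of DMSO wells so 100% = DMSO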); conditions: S. cerevisiae CIT2-GFP expression, 3 h, at 10 µM, stronger effect = higher value
[4] = TOR pathway LAP4-GFP level changes – S. cerevisiae, multiplex flow cytometry, primary screen (AID 1873;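 active = GFP signal, as percent of the solvent control, above the screen mean plus 3 SD, about 149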); conditions: S. cerevisiae LAP4-GFP expression, 3 h, at 10 µM, stronger effect = higher value
[5] = yeast AGP1-GFP level changes, GLN3 branch – cell-based, multiplex flow cytometry, S. cerevisiae, primary screen (AID 1887;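 active = GFP signal above the screen-wide mean plus 3 SD, that is over about 124.5% of the solvent control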;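 also: AGP1-GFP fusion strain of S. cerevisiae within a five-strain barcoded multiplex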); conditions: 3 h, at 10 µM, stronger effect = higher value
[6] = reduced mouse 2C T cell binding to pMHC/ICAM-1 vesicles – MLPCN validation set, flow cytometry, LFA-1/ICAM-1 modulator project, pilot screen (AID 2523;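 active = response below a set limit, under 55% cells CD8-positive and vesicle-bound, and CD8 cells' 90th-percentile brightness under 279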;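 as to vesicle binding response: mean PE anti-B7-1 fluorescence of CD8+ cells relative to row control; 100% = QL9-loaded vesicles with DMSO vehicle in the same plate row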); conditions: 2C mouse CD8+ T cells, at 7 µM, stronger effect = lower value; double positive events: measured here: CD8+/vesicle+ event percentage
[7] = molecular target: Integrin beta-1 (Homo sapiens) + Integrin alpha-4 (Homo sapiens) (UniProt P13612+P05556); assay: alpha4beta1 integrin LIBS antibody binding reduction – U937 cells, HUTS-21 mAb, flow cytometry, validation set, VLA-4 allosteric modulator project, pilot screen (AID 2674;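 active = inhibition above 50%, about 3 SD of the validation set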;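 also: antibody binding induced by the VLA-4 ligand LDV present at three times its Kd; 0% = LDV ligand with antibody and no compound and 100% = antibody without LDV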); conditions: HUTS-21 LIBS mAb binding, at 6.7 µM, stronger effect = higher value, binding induced by LDV ligand
Integrin beta-1 (Homo sapiens) + Integrin alpha-4 (Homo sapiens), sequence (P05556 whole entry, looked up): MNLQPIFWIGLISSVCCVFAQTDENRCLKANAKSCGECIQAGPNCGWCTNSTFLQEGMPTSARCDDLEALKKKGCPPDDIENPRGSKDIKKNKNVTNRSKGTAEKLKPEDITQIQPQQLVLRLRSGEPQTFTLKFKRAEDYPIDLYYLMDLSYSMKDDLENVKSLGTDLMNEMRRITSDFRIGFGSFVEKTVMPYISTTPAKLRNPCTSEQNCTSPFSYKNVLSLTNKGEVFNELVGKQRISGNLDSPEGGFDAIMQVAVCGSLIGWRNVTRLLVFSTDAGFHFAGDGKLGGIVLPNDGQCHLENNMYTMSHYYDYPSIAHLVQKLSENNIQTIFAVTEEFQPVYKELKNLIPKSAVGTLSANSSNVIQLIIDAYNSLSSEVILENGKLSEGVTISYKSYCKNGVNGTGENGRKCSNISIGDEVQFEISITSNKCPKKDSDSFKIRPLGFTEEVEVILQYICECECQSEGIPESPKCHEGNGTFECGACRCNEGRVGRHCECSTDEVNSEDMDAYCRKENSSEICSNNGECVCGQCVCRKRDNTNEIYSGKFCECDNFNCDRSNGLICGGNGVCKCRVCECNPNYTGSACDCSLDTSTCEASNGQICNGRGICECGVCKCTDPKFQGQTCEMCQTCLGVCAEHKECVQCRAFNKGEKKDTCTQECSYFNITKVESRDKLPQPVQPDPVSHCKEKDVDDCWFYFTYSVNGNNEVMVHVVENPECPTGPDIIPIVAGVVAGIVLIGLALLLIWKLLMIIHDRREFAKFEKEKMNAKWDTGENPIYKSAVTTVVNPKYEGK
Integrin beta-1 (Homo sapiens) + Integrin alpha-4 (Homo sapiens), sequence (P13612 whole entry, looked up): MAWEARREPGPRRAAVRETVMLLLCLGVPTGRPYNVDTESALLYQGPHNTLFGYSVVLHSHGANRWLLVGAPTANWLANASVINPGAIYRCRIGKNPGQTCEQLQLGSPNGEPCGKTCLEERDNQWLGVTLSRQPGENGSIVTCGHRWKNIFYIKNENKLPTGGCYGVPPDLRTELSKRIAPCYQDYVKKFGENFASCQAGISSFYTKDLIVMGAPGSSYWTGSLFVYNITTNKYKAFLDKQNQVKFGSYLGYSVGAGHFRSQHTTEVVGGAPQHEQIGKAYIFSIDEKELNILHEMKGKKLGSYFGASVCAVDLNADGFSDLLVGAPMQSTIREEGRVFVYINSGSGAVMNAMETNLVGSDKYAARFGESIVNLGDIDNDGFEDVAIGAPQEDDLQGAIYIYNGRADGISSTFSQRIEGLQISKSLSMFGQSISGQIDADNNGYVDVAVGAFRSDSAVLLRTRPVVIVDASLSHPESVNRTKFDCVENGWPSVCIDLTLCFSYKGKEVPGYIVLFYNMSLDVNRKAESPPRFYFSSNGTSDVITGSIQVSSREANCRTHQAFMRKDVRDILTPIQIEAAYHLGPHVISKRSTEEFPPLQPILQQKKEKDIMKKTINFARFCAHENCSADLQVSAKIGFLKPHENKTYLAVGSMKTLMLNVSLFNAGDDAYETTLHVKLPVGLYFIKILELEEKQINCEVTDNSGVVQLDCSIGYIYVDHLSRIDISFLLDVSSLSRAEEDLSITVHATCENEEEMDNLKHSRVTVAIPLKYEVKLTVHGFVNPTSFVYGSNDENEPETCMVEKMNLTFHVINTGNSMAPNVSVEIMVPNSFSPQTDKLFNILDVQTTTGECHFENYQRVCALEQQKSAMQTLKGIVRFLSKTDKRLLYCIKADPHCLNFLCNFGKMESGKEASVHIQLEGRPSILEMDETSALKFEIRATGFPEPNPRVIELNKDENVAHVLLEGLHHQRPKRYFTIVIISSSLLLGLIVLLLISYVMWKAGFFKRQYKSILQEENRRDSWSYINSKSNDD

[8] = calorie-restriction mimetic ROS inhibitors, yeast – validation compound set, pilot screen (AID 2706;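 active = superoxide response below 65% of plate, a cut near 3 SD across the whole screen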;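 also: yeast exposed to compound for one week at 30 degrees C before staining; 100% = mean of all compound wells on the same plate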); conditions: S. cerevisiae aging, superoxide DHE fluorescence; at 10 µM; stronger effect = lower value
[9] = molecular target: Beta-adrenergic receptor kinase 1 (Homo sapiens) (UniProt P25098); assay: GRK2 binders displacing RNA aptamer, biochemical, validation, human GRK2, bead flow cytometry (AID 488806;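 active = aptamer binding inhibition above 30%, about 3 SD of noise from non-fluorescent compounds; inactive = inhibition at or below 30%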); conditions: bead-bound GRK2, FAM-aptamer displacement, at 10 µM, stronger effect = higher value
Beta-adrenergic receptor kinase 1 (Homo sapiens), sequence (P25098 whole entry, looked up): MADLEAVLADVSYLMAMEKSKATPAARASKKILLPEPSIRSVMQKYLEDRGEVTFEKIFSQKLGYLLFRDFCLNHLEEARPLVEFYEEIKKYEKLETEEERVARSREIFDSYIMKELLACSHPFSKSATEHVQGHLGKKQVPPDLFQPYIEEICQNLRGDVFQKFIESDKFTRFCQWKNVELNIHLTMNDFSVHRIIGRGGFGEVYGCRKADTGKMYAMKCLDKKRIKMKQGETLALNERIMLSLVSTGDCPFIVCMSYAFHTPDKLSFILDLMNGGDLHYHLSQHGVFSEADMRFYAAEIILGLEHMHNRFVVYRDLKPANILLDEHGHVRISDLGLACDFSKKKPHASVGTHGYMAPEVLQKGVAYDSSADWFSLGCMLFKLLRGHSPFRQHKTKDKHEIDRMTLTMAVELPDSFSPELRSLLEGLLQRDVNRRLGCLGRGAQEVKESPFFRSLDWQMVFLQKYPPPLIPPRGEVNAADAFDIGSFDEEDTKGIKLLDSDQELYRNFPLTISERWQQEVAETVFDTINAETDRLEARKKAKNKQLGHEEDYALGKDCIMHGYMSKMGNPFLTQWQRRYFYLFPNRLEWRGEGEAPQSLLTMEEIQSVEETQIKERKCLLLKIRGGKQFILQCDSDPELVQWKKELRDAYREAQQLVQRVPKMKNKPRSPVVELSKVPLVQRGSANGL

[10] = molecular target: Beta-2 adrenergic receptor (Homo sapiens) (UniProt P07550); assay: agonist-induced loss of surface beta2AR – cell-based, FAP fluorogen, flow cytometry, validation set, pilot screen (AID 504459;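 active = percent response above 42, roughly 3 SD of non-fluorescent test compounds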;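 also: agonist-driven loss of surface beta2AR via internalization measured by FAP dye flow cytometry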); conditions: Am2.2-beta2AR cells, at 10 µM, stronger effect = higher value
Beta-2 adrenergic receptor (Homo sapiens), sequence (P07550 whole entry, looked up): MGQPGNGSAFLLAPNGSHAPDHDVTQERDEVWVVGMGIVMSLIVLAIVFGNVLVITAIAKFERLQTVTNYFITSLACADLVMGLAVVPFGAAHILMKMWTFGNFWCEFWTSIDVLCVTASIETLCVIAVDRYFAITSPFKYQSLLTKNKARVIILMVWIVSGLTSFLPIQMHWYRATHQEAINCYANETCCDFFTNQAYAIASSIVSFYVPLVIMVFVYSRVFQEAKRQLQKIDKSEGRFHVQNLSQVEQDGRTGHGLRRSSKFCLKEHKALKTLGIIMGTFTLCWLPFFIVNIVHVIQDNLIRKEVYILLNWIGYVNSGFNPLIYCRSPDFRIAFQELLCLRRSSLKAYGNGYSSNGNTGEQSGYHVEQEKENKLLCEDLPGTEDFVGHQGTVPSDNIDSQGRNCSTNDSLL

[11] = molecular target: AP-2 complex subunit beta (Homo sapiens) (UniProt P63010); assay: beta-arrestin/AP2 interaction blockers – biochemical, validation set, GST-AP2 beads, flow cytometry, pilot screen (AID 504541;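 active = inhibition above 54%, about 3 SD of non-fluorescent compounds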;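 also: AP2 carries R879A mutation and is captured from E. coli lysate; bead-bound FITC arrestin peptide fluorescence measuring arrestin peptide binding to AP2; 0% = DMSO wells and 100% = excess unlabeled arrestin peptide control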); conditions: FITC arrestin peptide, at 10 µM, stronger effect = higher value, AP2 beta2 appendage fragment, R879A mutant
AP-2 complex subunit beta (Homo sapiens), sequence (P63010 whole entry, looked up, the tested form may be a part, one chain of several): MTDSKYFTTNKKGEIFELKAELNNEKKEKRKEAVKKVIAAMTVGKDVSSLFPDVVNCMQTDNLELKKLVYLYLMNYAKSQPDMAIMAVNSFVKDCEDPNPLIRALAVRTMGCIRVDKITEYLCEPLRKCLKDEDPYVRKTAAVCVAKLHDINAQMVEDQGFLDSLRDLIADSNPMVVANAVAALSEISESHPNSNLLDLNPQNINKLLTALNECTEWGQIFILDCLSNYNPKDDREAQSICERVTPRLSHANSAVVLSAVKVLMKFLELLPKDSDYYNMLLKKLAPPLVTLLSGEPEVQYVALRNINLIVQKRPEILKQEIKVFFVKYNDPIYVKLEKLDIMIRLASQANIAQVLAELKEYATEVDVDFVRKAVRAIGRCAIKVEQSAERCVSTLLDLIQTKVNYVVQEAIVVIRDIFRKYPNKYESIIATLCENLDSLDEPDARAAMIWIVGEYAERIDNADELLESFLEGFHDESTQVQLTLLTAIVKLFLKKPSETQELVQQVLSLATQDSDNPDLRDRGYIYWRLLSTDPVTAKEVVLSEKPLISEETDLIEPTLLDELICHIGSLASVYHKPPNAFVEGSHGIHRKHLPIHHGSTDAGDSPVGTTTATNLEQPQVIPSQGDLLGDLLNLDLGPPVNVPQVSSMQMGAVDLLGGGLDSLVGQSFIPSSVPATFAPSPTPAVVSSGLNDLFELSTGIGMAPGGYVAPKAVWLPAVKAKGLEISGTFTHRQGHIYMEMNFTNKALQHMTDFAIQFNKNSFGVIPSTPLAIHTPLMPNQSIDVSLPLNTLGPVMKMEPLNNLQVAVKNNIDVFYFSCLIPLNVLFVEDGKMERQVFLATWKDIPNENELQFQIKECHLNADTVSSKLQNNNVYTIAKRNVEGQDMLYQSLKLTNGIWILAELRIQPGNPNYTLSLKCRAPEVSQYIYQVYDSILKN

[12] = cytosolic pH regulators acting via V-ATPase – S. cerevisiae, pHLuorin, HTS validation (AID 504600); conditions: V-ATPase proton transport, at 10 µM, stronger effect = higher value;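 also: plate controls were DMSO for no effect and reference compound for full effect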
[13] = tested on: anti-desmoglein-3 scFv antibody binding to human DSG3; assay: blockers of pathogenic pemphigus antibody–desmoglein-3 binding – biochemical, validation compound set, bead-based, flow cytometry, pilot screen (AID 588368;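 active = binding below the plate cutoff, the plate median minus 3 SD, with a reading above zero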;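 also: signal is the median channel fluorescence of bead-bound GFP antibody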); conditions: Protein G beads, DSG3-Fc, scFv-GFP binding, at 10 µM, stronger effect = lower value
[14] = Nile Red efflux blockade in pump-expressing yeast – validation compound set, multiplex, phenotypic, pilot screen (AID 588506;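 active = efflux inhibition above 0.42, the validation set average plus 4 SD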;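 also: Nile Red retained in cells so higher fluorescence means more efflux inhibition; 0 = negative control wells and 1 = enniatin B 25 µM full block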); conditions: S. cerevisiae pump-expressing triplex, Nile Red efflux flow cytometry; at 10 µM; stronger effect = higher value; the pumps come from Candida albicans
[15] = molecular target: ATP-binding cassette sub-family B member 6 (Homo sapiens) (UniProt Q9NP58); assay: blockers of ABCB6-driven porphyrin uptake – K562-ABCB6 cells, flow cytometry, validation set, pilot screen (AID 588550;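 active = inhibition above the screen-wide mean plus 3 SD, about 51%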;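 also: 0% = DMSO wells and 100% = benzethonium chloride 70 µM positive control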); conditions: K562-ABCB6 porphyrin accumulation, 1 h, at 10 µM, stronger effect = higher value
ATP-binding cassette sub-family B member 6 (Homo sapiens), sequence (Q9NP58 whole entry, looked up): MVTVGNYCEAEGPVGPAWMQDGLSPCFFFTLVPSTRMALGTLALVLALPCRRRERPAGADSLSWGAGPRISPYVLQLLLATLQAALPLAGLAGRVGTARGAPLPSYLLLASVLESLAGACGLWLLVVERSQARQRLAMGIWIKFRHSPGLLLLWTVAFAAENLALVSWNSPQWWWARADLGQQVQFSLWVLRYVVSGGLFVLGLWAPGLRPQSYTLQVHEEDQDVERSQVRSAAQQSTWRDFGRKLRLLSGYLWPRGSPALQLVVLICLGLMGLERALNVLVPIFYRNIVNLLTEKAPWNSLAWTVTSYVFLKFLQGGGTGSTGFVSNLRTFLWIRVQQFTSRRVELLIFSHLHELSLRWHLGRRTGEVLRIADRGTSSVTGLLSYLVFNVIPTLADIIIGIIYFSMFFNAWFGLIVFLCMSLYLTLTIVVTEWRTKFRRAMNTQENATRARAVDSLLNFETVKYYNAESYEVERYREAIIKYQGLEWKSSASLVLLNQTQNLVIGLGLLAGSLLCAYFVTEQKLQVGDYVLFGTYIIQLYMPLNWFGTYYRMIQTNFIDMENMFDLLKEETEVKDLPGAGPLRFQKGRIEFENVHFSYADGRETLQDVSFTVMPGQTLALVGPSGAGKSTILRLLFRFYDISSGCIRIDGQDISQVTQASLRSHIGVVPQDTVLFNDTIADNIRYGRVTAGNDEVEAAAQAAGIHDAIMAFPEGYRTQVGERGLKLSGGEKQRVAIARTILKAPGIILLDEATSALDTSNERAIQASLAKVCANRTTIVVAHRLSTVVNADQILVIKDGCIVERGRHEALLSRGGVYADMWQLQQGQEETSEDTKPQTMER

[16] = AML differentiation inducers, ER-HoxA9 marrow cells – cell-based, GFP/MAC1 double positive, flow cytometry, validation set, primary screen (AID 588685;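 active = differentiation response of at least 50%, scaled between solvent and reference control, from cells with both markers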;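 also: compound exposure lasts four days before antibody staining and flow analysis; 0% = DMSO wells and 100% = 5 µM fulvestrant positive control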); conditions: stronger effect = higher value, normalized: vehicle 0, fulvestrant 100

CC(=O)c1cc2c(cc1NC(=O)c1ccco1)OCCO2
58.2%: double positive events [6]
inactive: percent of DMSO control GFP [1] 103% | GFP response vs DMSO [2] 107% | percent response of DMSO control [3] 109% | GFP response vs DMSO [4] 120% | GFP response, % of DMSO [5] 110% | vesicle binding response [6] 178% | inhibition [7] 10.8% | superoxide response (% of plate) [8] 91.9% | aptamer binding inhibition [9] 1% | response [10] -30.9% | inhibition [11] -8.68% | response [12] -7.07% | binding (% of control) [13] 99.5% | efflux inhibition (fraction of control) [14] -0.04 | inhibition [15] 2% | differentiation response [16] -11.9%

CCSC(SCC)[C@H](O)[C@@H](O)[C@H](O)[C@H](O)CO
inactive: percent of DMSO control GFP [1] 95.5% | GFP response vs DMSO [2] 113% | percent response of DMSO control [3] 107% | GFP response vs DMSO [4] 74.8% | GFP response, % of DMSO [5] 93.8% | vesicle binding response [6] 218% | inhibition [7] 6.46% | superoxide response (% of plate) [8] 114% | aptamer binding inhibition [9] 7% | response [10] -7.81% | inhibition [11] 4.05% | response [12] -1.88% | binding (% of control) [13] 104% | efflux inhibition (fraction of control) [14] 0.3 | inhibition [15] 6% | differentiation response [16] -2.46%
58%: double positive events [6]

CCc1cc2c(=O)c(-c3nc(C)cs3)c(CCCC(=O)O)oc2cc1O
active: vesicle binding response [6] 39.1%
54.4%: double positive events [6]
inactive: percent of DMSO control GFP [1] 103% | GFP response vs DMSO [2] 108% | percent response of DMSO control [3] 102% | GFP response vs DMSO [4] 98% | GFP response, % of DMSO [5] 100% | inhibition [7] 1.62% | superoxide response (% of plate) [8] 105% | aptamer binding inhibition [9] 2% | response [10] -4.49% | inhibition [11] -6.82% | response [12] -0.76% | binding (% of control) [13] 114% | efflux inhibition (fraction of control) [14] -0.2 | inhibition [15] -3% | differentiation response [16] 2.2%

OCCC1CN(Cc2ccccc2-c2ccco2)CCN1C1CCCC1 (stereo not given)
inactive: percent of DMSO control GFP [1] 99% | GFP response vs DMSO [2] 97.6% | percent response of DMSO control [3] 93.1% | GFP response vs DMSO [4] 110% | GFP response, % of DMSO [5] 110% | vesicle binding response [6] 123% | inhibition [7] 12.5% | superoxide response (% of plate) [8] 95% | aptamer binding inhibition [9] 0% | response [10] -21.4% | inhibition [11] -16.3% | response [12] 4.26% | binding (% of control) [13] 101% | efflux inhibition (fraction of control) [14] 0.04 | inhibition [15] 1% | differentiation response [16] -3.02%
59%: double positive events [6]

COc1ccc2[nH]c(CN3CCN(CC(C)C)C(CCO)C3)c(C)c2c1 (stereo not given)
61.7%: double positive events [6]
inactive: percent of DMSO control GFP [1] 98.8% | GFP response vs DMSO [2] 105% | percent response of DMSO control [3] 94.8% | GFP response vs DMSO [4] 105% | GFP response, % of DMSO [5] 98% | vesicle binding response [6] 231% | inhibition [7] -3.16% | superoxide response (% of plate) [8] 95.8% | aptamer binding inhibition [9] 3% | response [10] -3.42% | inhibition [11] -1.65% | response [12] 2.28% | binding (% of control) [13] 97.4% | efflux inhibition (fraction of control) [14] -0.06 | inhibition [15] 6% | differentiation response [16] -4%
